The text below walks through data of PubChem BioAssay (NCATS).

Molecules are shown by their SMILES. Results filed as inconclusive are left out. Values without a mark were called inactive. Active and inactive are the calls of the source. Unless noted, the call rests on the fitted dose curve; in most records, active means well fitted curve in the direction sought with a large enough effect; inconclusive means small, poorly fitted or top-dose-only effect, or another doubt; inactive means no such curve, though single readings can be large; an effect the other way counts as inactive or inconclusive.

A short description of experiment [1]: HEK-293 Cancer Cell Toxicity qHTS against the NCATS CANVASS Library (AID 1347355). Put shortly: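 Luminescent ATP read-out (CellTiter-Glo, 15min at room temperature) measures survival after cells face an 11-point compound series for 72 hours at 37 degrees C/5% CO2.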
Experiment [2] relates to NAD(P)H diaphorase (Clostridium kluyveri). Description: Diaphorse counterscreen qHTS: Assay Interference Panel against the NCATS CANVASS Library (AID 1347362). Put shortly:
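Clostridium kluyveri diaphorase in PBS with 0.01% Tween-20 was preincubated 15 min at room temperature in the dark with compounds (11-point series). Resorufin fluorescence (ex 525/20, em 598/25) was read 5 min after adding resazurin/NADH.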

A short description of experiment [3]: KB-8-5-11 Cancer Cell Toxicity qHTS against the NCATS CANVASS Library (AID 1347364). In a few lines: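 Plate 500 KB-8-5-11 cells per well in DMEM + 10% FBS, add compounds by pin transfer, incubate 72 hr at 37C. Add CellTiter-Glo, wait 10 minutes at room temperature, read luminescence.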
Background: In qHTS, concentration-response curves come from the screen itself.

Experiment [4] in a line: KB-3-1 Cancer Cell Toxicity qHTS against the NCATS CANVASS Library (AID 1347366). Put shortly: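 Luminescence from CellTiter-Glo (10 min, room temperature) measured KB-3-1 viability after 72 hr compound exposure at 37C. Cells were seeded at 500/well and tested in an 11-point series.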
A short description of experiment [5]: qHTS for Hypoxia signaling pathway (HIF-1) antagonists against the NCATS CANVASS Library (AID 1347374). In a few lines:
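HRE-bla ME-180 cells in medium with 0.5% dialyzed FBS received compounds (11-point series) plus CoCl2 (60 uM addition stock) for 17 hrs at 37C. Beta-lactamase activity read with CCF4 (405 nm ex, 460/530 nm em); CellTiter-Glo viability measured in same wells.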

Experiment [6] is described as follows: qHTS for Inflammasome Signaling Inhibitors: IL-1-beta AlphaLISA screen against the NCATS CANVASS Library (AID 1347379). In a few lines:
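THP-1 cells pretreated 1 hr with compound (up to 57.5 uM final), then stimulated with LPS (250 ng/mL final) and ATP (1.25 mM final). Secreted IL-1B measured by AlphaLISA after 16 hr; glyburide as positive control.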

A short description of experiment [7]: qHTS assay for small molecule disruptors of mitochondrial membrane potential screened against the NCATS CANVASS Library (AID 1347389). Put shortly:
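HepG2, 2,000 cells/well, attached overnight; compound 1 hr, 37C, 5% CO2; Mito-MPS dye 30 min, 37C; fluorescence 535 nm (monomer) and 590 nm (aggregate); decreased 590/535 ratio = depolarization.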

Experiment [8] can be described thus: qHTS for inhibitors of Wild type Zika virus screened against the NCATS CANVASS Library (AID 1347396). Put shortly: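 Vero 766 (African green monkey) cells, 1000 per well, attached overnight, then compounds were added in an 11-point series before wild-type Zika virus infection. After 72 h at 37C, cell viability was read as CellTiter Glo luminescence.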
The nature of experiment [9]: qHTS for inhibitors of Rabies Virus screened against the NCATS CANVASS Library (AID 1347402; calls by dose curve).
Experiment [10] can be described thus: Viability qHTS for inhibitors of the SERCaMP assay screened against the NCATS CANVASS Library (AID 1347400). Put shortly:
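SH-SY5Y SERCaMP MJH297 cells, 1000/well; 4 h settle, 37C/5% CO2; pin-transferred cpds; 48 h; CellTiter-Glo lum. Pos ctrl bortezomib 0.0001 - 4.6 uM.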

As for `C1=C2CCCN[C@H]2C2CC1[C@H]1CCCCN1C2` (stereo not given in full), the Potency result in experiment [1], in experiment [2], in experiment [3], in experiment [4], in experiment [5] and in [6] was “inactive” throughout. In addition, the Potency entry in experiment [7] and in [8] was “inactive” in each case. Besides, the compound was classed as inactive in experiment [9].
Consider `CC[C@@H]1CN2CCC3(Nc4cccc(OC)c4C3=O)[C@@H]2C[C@@H]1/C(=C\OC)C(=O)OC` (stereo not given in full), for which the Potency entry in experiment [1], in experiment [2], in [3], in experiment [4], in experiment [5] and in experiment [6] was “inactive” throughout. For the same compound, the Potency entry in experiment [7], in experiment [8] and in [10] was “inactive” each time. Also, the call in experiment [9] was inactive.
Turning to `C=C[C@]12C=CCN3CC[C@@]4(c5ccccc5NC(=O)[C@@H]4C1)[C@@H]32`, the Potency entry in experiment [1], in experiment [2], in experiment [3], in experiment [4], in experiment [5] and in experiment [6] was “inactive” each time. Moreover, the Potency result in experiment [7], in experiment [8] and in experiment [10] was “inactive” each time. In addition, the call in experiment [9] was inactive.
For the compound `CO[C@H]1C[C@H](O[C@H]2[C@@H](O)C[C@H](O[C@H]3CC[C@]4(C=O)[C@H]5CC[C@]6(C)C(C7=CC(=O)OC7)CC[C@]6(O)[C@@H]5CC[C@]4(O)C3)O[C@@H]2C)O[C@H](C)[C@H]1O[C@H]1C[C@@H](OC)[C@@H](O[C@@H]2O[C@H](CO)[C@@H](O)[C@H](O)[C@H]2O)[C@@H](C)O1` (stereo not given in full), the Potency in experiment [1] is 118 nM (active); in experiment [3] it was 166 nM (active); in experiment [4] it was 187 nM (active); in experiment [5] it was 118 nM (active); in experiment [6], 1530 nM (active); in experiment [10], 135 nM (active). In addition, the Potency entry in experiment [2], in experiment [7] and in experiment [8] was “inactive” throughout.
In the case of `CCC(=O)N[C@@H](C[C@H](C)C(Cl)(Cl)Cl)C(=O)N1C(=O)C=C(OC)[C@@H]1C[C@H](C)C(Cl)Cl`, the Potency entry in experiment [1], in experiment [2], in experiment [4], in experiment [5], in experiment [6] and in [8] was “inactive” throughout. In addition, the Potency entry in experiment [10] is “inactive”.
As to `C=C[C@H]1CN2CCc3c([nH]c4cccc(OC)c34)[C@@H]2C[C@@H]1/C(=C\OC)C(=O)OC`, the Potency in experiment [1] was 18700 nM (active). Also, the Potency result in experiment [2], in experiment [3], in [5], in experiment [6], in experiment [8] and in experiment [10] was “inactive” throughout.
Turning to `CCCC[C@@H](C)/C=C1/CN2CCC[C@H]2[C@@](C)(O)[C@@H]1O`, the Potency entry in [1], in experiment [2], in experiment [3], in [4], in [5] and in experiment [6] was “inactive” throughout. The Potency result in [7], in experiment [8] and in [10] was “inactive” each time. Besides, the compound was classed as inactive in experiment [9].
In the case of `CN1CC[C@@]23c4ccccc4N[C@@H]1[C@@]21CCN(C)[C@@H]3Nc2ccccc21`, in [9], the compound was classed as inactive.
Regarding `COC1C(O)C(C)OC(OC2C(Oc3cccc4c(O)c5c(=O)oc6ccc(C)c7c(=O)oc(c34)c5c67)OC(C)C(O)C2O)C1O` (stereo not given), the Potency in experiment [1] was 14800 nM (active); in experiment [6], 27300 nM (active); in [10] it was 34000 nM (active). For the same compound, the Potency entry in experiment [8] was “inactive”. Also, the compound was called inactive in experiment [9].
As to `C/C=C(\C)C(=O)O[C@@H]1[C@@H](O)[C@@H]2O[C@H]3[C@H](O[C@@H](CCCCC)CCCCCCC(=O)CCC(=O)OC[C@@H](O2)[C@H]1OC(=O)/C=C/c1ccccc1)O[C@H](C)[C@H](OC(C)=O)[C@@H]3O`, the Potency was 118 nM (active) in experiment [1], 1480 nM (active) in experiment [3], 118 nM (active) in [4] and 16600 nM (active) in [7]. The Potency entry in [2] and in experiment [8] was “inactive” throughout.
On to `CCCCC1CC[C@H]2CCCC(CCC)N12` (stereo not given in full), for which the Potency result in experiment [1], in [2], in experiment [3], in [4], in experiment [5] and in experiment [6] was “inactive” throughout. For the same compound, the Potency entry in [7], in experiment [8] and in experiment [10] was “inactive” each time. The compound was classed as inactive in experiment [9].
As for `C/C=C1/CN2CC[C@@]34c5ccccc5N(C)[C@@H]3[C@@H]2C[C@@H]1[C@H]4C(=O)OC`, the Potency entry in experiment [1], in experiment [2], in [3], in experiment [4], in experiment [5] and in experiment [6] was “inactive” in each case. For the same compound, the Potency entry in experiment [7], in experiment [8] and in [10] was “inactive” each time. In addition, the call in experiment [9] was inactive.
In the case of `C/C=C/[C@@H]1[C@H]2C[C@@H](C)CC[C@@H]2C(C)=C[C@H]1C(=O)c1c(O)c(-c2ccc(O)cc2)c[nH]c1=O`, the Potency entry in experiment [2], in [6] and in [10] was “inactive” throughout. In addition, the Potency in experiment [3] was 20900 nM (active); in experiment [4] it was 18700 nM (active); in experiment [5] it was 23600 nM (active); in [7] it was 14800 nM (active).
For `CO[C@H]1[C@H](O[C@H]2CC[C@]3(C=O)[C@H]4CC[C@]5(C)[C@@H](C6=CC(=O)OC6)CC[C@]5(O)[C@@H]4CC[C@]3(O)C2)O[C@H](C)[C@H](O)[C@@H]1OC`, the Potency was 105 nM (active) in experiment [1]; 132 nM (active) in experiment [3]; 235 nM (active) in [4]; 83.8 nM (active) in experiment [5]; 685 nM (active) in experiment [6]; 303 nM (active) in experiment [10]. For the same compound, the Potency result in experiment [2], in [7] and in experiment [8] was “inactive” in each case.
